# Measured values reported in PubChem BioAssay (EPA / NIEHS).
# Several values for one entry are separate records, joined by “and”; a condition that tells them apart may be missing. Equal entries are not always repeated. Records with an inconclusive call do not appear. Where a structure was tested more than once in an assay, its records may differ in their call. Activity calls are given as the source filed them. How the source made its calls: active means hit-call score of the fitted dose curve at least 0.9, where 1 is the maximum; inconclusive means response in the unintended direction; inactive means score below 0.9.
# Columns and labels:
# [1] = biological target: Estrogen receptor (Homo sapiens) (UniProt P03372); assay: OT_ER_ERaERa_1440: Odyssey Thera (OT) 24-hour HEK293T Protein-Complementation Assay for Estrogen Receptor-alpha/-alpha Homodimer (AID 2283349);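 further: hits raise fluorescence above DMSO for agonists and antagonists alike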
# How it was run: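 HEK293T, stable ERα LBD (aa 310-547) homodimer PCA; 24 h compound exposure; mean fluorescence intensity (nuclear for agonists, nuclear plus cytoplasmic for antagonists) vs vehicle; positive fitting direction, DMSO baseline.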
# NCBI gene 100848466 = assay: NVS_NR_bPR: NovaScreen (NVS) Nuclear Receptor Binding Assay for bovine Progextron Receptor (PR) (AID 2283343);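 further: actives lower bound radioligand signal below DMSO meaning displacement of the label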
# How it was run: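 Competitive radioligand binding with membranes from bovine uterus, scintillation read-out at 18 h post-dose. Compounds first tested in duplicate at 25 uM, then actives in concentration series; loss-of-signal relative to DMSO.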
# [2] = biological target: bovine Estrogen Receptor (ER), ESR1 (gene 407238) (UniProt P49884); assay: NVS_NR_bER: NovaScreen (NVS) Nuclear Receptor Binding Assay for bovine Estrogen Receptor (ER) (AID 2283345);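 further: actives lower the bound radioligand count which means they displace the ER ligand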
# How it was run: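 Bovine uterine membranes; tritiated or iodinated radioligand; competitive displacement; 18 h; scintillation read; DMSO negative control; 25 uM duplicates, then concentration series for actives.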
# [3] = biological target: Estrogen receptor (Homo sapiens) (UniProt P03372); assay: OT_ER_ERaERa_0480: Odyssey Thera (OT) 8-hour HEK293T Protein-Complementation Assay for Estrogen Receptor-alpha/-alpha Homodimer (AID 2283351);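 further: rise in fluorescence from reassembled reporter fragments on ERα LBD homodimer in nucleus or whole cell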
# How it was run: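 Measures ERα LBD (aa 310-547) homodimer complementation in stably transfected HEK293T at 8 h post-dose, with fluorescence intensity quantified on a laser scanning cytometer relative to DMSO controls.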
# [4] = biological target: Estrogen receptor (Homo sapiens) + Estrogen receptor beta (Homo sapiens) (UniProt P03372+Q92731); assay: OT_ER_ERaERb_0480: Odyssey Thera (OT) 8-hour HEK293T Protein-Complementation Assay for Estrogen Receptor-alpha/-beta Heterodimer (AID 2283352)
# How it was run: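 Increase in mean fluorescence intensity, measured by laser scanning plate cytometry, reported ER-alpha/ER-beta LBD complementation in HEK293T cells after 8 h chemical exposure. DMSO served as baseline; basal signal is low, punctate and cytoplasmic.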
# [5] = biological target: rat Mineralocorticoid Receptor (MR), Nr3c2 (gene 25672) (UniProt P22199); assay: NVS_NR_rMR: NovaScreen (NVS) Nuclear Receptor Binding Assay for rat Mineralocorticoid Receptor (MR) (AID 2283355)
# How it was run: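 Primary HTS ran in duplicate at a single 25 uM concentration, with concentration-series follow-up for actives. Receptor source: adrenalectomized rat brain supernatant, cell-free. Radioligand displacement read by scintillation at 24 h, relative to DMSO baseline.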
# [6] = biological target: Bile acid receptor (Homo sapiens) (UniProt Q96RI1); assay: NVS_NR_hFXR_Antagonist: NovaScreen (NVS) Nuclear Receptor Binding Assay for human Farnesoid X Receptor Antagonism (FXR) (AID 2283350)
# How it was run: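 Antagonist-format time-resolved FRET binding assay with extracted human receptor protein, read 1 hour after compound addition. Compounds first screened at 25 uM in duplicate, then actives tested in concentration series, with loss of signal relative to DMSO.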
# Chain of Estrogen receptor (Homo sapiens) (P03372 whole entry, looked up, the tested form may be a part): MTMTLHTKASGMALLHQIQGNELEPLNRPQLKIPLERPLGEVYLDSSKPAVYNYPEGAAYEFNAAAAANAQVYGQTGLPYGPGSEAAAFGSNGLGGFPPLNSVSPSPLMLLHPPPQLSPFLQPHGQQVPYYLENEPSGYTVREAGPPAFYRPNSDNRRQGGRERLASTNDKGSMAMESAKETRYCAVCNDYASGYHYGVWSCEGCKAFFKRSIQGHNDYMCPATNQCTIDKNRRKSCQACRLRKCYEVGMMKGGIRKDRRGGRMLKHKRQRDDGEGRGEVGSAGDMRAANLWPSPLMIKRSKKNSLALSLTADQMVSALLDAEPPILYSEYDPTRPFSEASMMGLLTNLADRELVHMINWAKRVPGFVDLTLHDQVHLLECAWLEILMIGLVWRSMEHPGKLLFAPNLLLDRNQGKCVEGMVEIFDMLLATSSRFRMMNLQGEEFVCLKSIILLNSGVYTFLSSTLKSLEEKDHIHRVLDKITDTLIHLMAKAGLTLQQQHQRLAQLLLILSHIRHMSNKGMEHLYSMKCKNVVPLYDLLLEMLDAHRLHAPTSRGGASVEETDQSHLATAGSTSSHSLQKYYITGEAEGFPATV
# Chain of Estrogen receptor (Homo sapiens) + Estrogen receptor beta (Homo sapiens) (P03372 whole entry, looked up, the tested form may be a part): as above
# Chain of Estrogen receptor (Homo sapiens) + Estrogen receptor beta (Homo sapiens) (Q92731 whole entry, looked up, the tested form may be a part): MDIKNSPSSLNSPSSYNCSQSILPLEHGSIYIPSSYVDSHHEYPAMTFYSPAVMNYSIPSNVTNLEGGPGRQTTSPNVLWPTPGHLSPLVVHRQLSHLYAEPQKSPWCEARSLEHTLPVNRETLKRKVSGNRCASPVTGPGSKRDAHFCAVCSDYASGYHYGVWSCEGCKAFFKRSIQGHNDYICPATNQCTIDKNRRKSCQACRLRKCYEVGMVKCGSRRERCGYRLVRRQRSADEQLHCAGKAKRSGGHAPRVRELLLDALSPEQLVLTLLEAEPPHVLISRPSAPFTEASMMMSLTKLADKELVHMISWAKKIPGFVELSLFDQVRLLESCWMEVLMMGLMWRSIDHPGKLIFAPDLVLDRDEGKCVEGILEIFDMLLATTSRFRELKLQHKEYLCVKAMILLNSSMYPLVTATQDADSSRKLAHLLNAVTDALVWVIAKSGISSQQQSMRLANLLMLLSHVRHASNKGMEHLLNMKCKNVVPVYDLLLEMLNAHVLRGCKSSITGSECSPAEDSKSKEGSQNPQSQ
# Chain of bovine Estrogen Receptor (ER), ESR1 (gene 407238) (P49884 whole entry, looked up): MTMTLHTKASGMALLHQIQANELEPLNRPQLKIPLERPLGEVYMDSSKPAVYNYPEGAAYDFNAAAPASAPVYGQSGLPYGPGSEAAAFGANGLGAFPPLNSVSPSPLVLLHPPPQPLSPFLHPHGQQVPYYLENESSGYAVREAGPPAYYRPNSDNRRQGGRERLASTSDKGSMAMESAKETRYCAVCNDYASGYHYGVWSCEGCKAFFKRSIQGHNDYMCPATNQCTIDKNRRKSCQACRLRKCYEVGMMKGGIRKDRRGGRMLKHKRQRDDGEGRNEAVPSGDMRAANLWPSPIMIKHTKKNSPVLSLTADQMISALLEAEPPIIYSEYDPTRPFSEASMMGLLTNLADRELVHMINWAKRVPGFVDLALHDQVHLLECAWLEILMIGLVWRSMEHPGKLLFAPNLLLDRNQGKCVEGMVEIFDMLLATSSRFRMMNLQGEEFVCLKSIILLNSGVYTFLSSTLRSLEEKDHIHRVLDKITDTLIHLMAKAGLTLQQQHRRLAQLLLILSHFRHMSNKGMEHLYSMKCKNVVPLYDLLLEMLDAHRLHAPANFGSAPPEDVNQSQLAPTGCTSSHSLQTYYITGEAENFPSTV
# Chain of rat Mineralocorticoid Receptor (MR), Nr3c2 (gene 25672) (P22199 whole entry, looked up): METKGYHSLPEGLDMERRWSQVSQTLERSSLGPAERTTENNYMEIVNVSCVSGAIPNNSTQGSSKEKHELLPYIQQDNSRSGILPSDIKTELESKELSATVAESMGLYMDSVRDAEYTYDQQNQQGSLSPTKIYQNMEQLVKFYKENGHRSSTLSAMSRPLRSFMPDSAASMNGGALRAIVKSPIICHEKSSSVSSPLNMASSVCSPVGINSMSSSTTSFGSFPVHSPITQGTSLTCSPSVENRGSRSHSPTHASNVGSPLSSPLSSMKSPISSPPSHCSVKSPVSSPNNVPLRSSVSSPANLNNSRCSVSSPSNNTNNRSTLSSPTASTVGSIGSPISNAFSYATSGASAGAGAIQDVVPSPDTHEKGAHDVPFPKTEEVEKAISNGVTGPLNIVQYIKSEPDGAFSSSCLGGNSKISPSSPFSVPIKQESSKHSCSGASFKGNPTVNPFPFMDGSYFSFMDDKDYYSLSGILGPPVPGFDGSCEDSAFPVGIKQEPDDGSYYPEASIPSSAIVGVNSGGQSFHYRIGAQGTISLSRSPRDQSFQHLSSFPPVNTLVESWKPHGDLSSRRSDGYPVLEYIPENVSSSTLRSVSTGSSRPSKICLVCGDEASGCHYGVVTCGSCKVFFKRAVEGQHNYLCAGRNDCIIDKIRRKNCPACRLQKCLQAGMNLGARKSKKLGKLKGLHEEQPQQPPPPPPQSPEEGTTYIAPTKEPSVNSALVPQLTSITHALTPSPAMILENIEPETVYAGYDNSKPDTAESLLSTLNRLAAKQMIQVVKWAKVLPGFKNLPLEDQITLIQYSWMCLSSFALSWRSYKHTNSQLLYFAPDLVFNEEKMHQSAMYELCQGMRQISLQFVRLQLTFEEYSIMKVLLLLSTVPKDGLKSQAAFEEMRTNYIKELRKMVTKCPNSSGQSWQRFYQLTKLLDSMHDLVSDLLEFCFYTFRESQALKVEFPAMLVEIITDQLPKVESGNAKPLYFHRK
# Chain of Bile acid receptor (Homo sapiens) (Q96RI1 whole entry, looked up): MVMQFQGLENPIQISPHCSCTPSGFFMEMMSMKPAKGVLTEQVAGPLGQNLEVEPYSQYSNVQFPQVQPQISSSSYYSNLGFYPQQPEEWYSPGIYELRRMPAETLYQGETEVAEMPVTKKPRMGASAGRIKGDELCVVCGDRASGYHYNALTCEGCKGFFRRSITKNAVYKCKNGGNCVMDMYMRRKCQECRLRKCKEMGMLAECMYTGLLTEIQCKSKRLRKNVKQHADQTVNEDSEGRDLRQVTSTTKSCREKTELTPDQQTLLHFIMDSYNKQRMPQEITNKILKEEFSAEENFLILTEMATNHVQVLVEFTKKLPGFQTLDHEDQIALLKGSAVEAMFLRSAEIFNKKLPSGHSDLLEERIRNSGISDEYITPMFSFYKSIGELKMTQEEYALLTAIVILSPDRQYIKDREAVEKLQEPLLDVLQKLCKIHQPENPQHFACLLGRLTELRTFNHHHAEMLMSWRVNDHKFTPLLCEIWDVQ
compound,measurement,setting,value
CCCCCCCCCCCCN1CCCC1=O,outcome,[1],inactive
C[C@@H]1C[C@H]2[C@@H]3CCC4=CC(=O)C=C[C@]4(C)[C@@]3(F)[C@@H](O)C[C@]2(C)[C@@]1(O)C(=O)COP(=O)(O)O,AC50,NCBI gene 100848466,10.5 µM (active)
same,outcome,[2],inactive
same,outcome,[1],inactive
same,outcome,[3],inactive
same,outcome,[4],inactive
same,AC50,[5],8.69 nM (active) and 2.18 nM (active) and 33.9 nM (active)
OC1CCC(C2CCCCC2)CC1 (stereo not given),outcome,[2],inactive
same,outcome,[1],inactive
same,AC50,[3],81.9 µM (active)
same,outcome,[3],inactive
same,AC50,[4],50 µM (active) and 34.5 µM (active) and 48.7 µM (active)
same,outcome,[4],inactive
CC(C)CCCCCCOC(=O)CCCCC(=O)OCCCCCCC(C)C,outcome,[6],inactive
CCCCC(CC)COC(=O)CCCCC(=O)OCC(CC)CCCC (stereo not given),outcome,[6],inactive
